Experimental data as given in paper PMC8384837, “Expanding the binding specificity for RNA recognition by a PUF domain”.

Key:
Assay in all cases: yeast three-hybrid, YBZ-1, SC-Leu-His + 0.5 mM 3-AT, 4 days
Conditions in all cases: tags: N-Gal4 AD-HA kept; label: inside an RPR1-promoter hybrid RNA with tandem MS2 sites; ssRNA
[1] = target: PUM1 PUF domain R1-ERV (Homo sapiens, UniProt Q14671 828-1176, S863E;Q867V)
Summary of the method: (§1)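 Repeat regions from input (SC-Leu) and selection (SC-Leu-His + 0.5 mM 3-AT) plates were PCR-amplified and Illumina-sequenced after four days of growth. The cells were strain YBZ-1 with a LexA–MS2 coat fusion and a HIS3 reporter, co-expressing Pumilio-1 PUF domain libraries and matching RNA elements from a centromeric plasmid. The interaction score is the log change in variant frequency from input to selection, taken in log2 with a pseudocount of 1 for absent variants.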

[2] = target: PUM1 PUF domain R5-QAK (Homo sapiens, UniProt Q14671 828-1176, C1007Q;R1008A;Q1011K)
Summary of the method: as §1

[3] = target: PUM1 PUF domain R5-LNR (Homo sapiens, UniProt Q14671 828-1176, C1007L;R1008N;Q1011R)
Summary of the method: as §1

[4] = target: PUM1 PUF domain R5-RFM (Homo sapiens, UniProt Q14671 828-1176, C1007R;R1008F;Q1011M)
Summary of the method: as §1

[5] = target: PUM1 PUF domain R5-KCV (Homo sapiens, UniProt Q14671 828-1176, C1007K;R1008C;Q1011V)
Summary of the method: as §1

[6] = target: PUM1 PUF domain R8-PKR (Homo sapiens, UniProt Q14671 828-1176, N1122P;Y1123K;Q1126R)
Summary of the method: as §1

[7] = target: PUM1 PUF domain R8-GWR (Homo sapiens, UniProt Q14671 828-1176, N1122G;Y1123W;Q1126R)
Summary of the method: as §1

[8] = target: PUM1 PUF domain R5-IHE (Homo sapiens, UniProt Q14671 828-1176, C1007I;R1008H;Q1011E)
Summary of the method: as §1

[9] = target: PUM1 PUF domain R3-GYW (Homo sapiens, UniProt Q14671 828-1176, C935G;R936Y;Q939W)
Summary of the method: as §1

[10] = target: PUM1 PUF domain R7-QNE (Homo sapiens, UniProt Q14671 828-1176, S1079Q)
Summary of the method: as §1

[11] = target: PUM1 PUF domain R3-TRG (Homo sapiens, UniProt Q14671 828-1176, C935T;Q939G)
Summary of the method: as §1

[12] = target: T1, PUM1 PUF domain R6-VYQ (Homo sapiens, UniProt Q14671 828-1176, N1043V)
T1 sequence: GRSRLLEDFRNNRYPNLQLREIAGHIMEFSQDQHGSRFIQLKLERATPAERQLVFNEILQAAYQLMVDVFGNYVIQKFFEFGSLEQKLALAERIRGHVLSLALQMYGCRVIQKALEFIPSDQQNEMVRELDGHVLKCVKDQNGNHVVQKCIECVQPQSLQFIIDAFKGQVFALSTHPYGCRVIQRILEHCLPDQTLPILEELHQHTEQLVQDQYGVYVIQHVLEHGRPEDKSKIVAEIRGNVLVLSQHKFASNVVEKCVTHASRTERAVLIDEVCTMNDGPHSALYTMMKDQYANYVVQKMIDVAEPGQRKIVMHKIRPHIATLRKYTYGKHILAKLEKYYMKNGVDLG
Summary of the method: as §1

[13] = target: PUM1 PUF domain R5-RDR (Homo sapiens, UniProt Q14671 828-1176, C1007R;R1008D;Q1011R)
Summary of the method: as §1

[14] = target: PUM1 PUF domain R5-KRW (Homo sapiens, UniProt Q14671 828-1176, C1007K;Q1011W)
Summary of the method: as §1

[15] = target: PUM1 PUF domain R5-QCH (Homo sapiens, UniProt Q14671 828-1176, C1007Q;R1008C;Q1011H)
Summary of the method: as §1

[16] = target: PUM1 PUF domain R7-LWG (Homo sapiens, UniProt Q14671 828-1176, S1079L;N1080W;E1083G)
Summary of the method: as §1

[17] = target: PUM1 PUF domain R7-KWR (Homo sapiens, UniProt Q14671 828-1176, S1079K;N1080W;E1083R)
Summary of the method: as §1

[18] = target: PUM1 PUF domain R2-RRG (Homo sapiens, UniProt Q14671 828-1176, N899R;Y900R;Q903G)
Summary of the method: as §1

With “GGCUAGAACUAGUGGAUCCCCCGGCGCCCGGCGGCUCGAGCCCGGGUAAGUGUAAAUCGUCUGCAUGCCGCCGGGCGCCAUGCCUGCAGGUCGACUCUAGAAAACAUG” the binding signal [1] was 5.04 log2 enrichment (interaction score).
For “GGCUAGAACUAGUGGAUCCCCCGGCGCCCGGCGGCUCGAGCCCGGGUAAGUGUUAAUAGUCUGCAUGCCGCCGGGCGCCAUGCCUGCAGGUCGACUCUAGAAAACAUG”, the binding signal [2] was 3.34 log2 enrichment (interaction score), the binding signal [3] was 4.82 log2 enrichment (interaction score) and the binding signal [4] was 4.36 log2 enrichment (interaction score). The binding signal [5] was 1.51 log2 enrichment (interaction score).
For “GGCUAGAACUAGUGGAUCCCCCGGCGCCCGGCGGCUCGAGCCCGGGUAAGCGUAAAUAGUCUGCAUGCCGCCGGGCGCCAUGCCUGCAGGUCGACUCUAGAAAACAUG”, the binding signal [6] was 3.72 log2 enrichment (interaction score) and the binding signal [7] was 5.66 log2 enrichment (interaction score).
“GGCUAGAACUAGUGGAUCCCCCGGCGCCCGGCGGCUCGAGCCCGGGUAAGUGUAAAUAGUCUGCAUGCCGCCGGGCGCCAUGCCUGCAGGUCGACUCUAGAAAACAUG” was tested, and the binding signal [6] was 2.74 log2 enrichment (interaction score), the binding signal [7] was 5.13 log2 enrichment (interaction score) and the binding signal [3] was 1.95 log2 enrichment (interaction score). The binding signal [8] was 3.04 log2 enrichment (interaction score), the binding signal [9] was 5.68 log2 enrichment (interaction score) and the binding signal [10] was 4.09 log2 enrichment (interaction score). The binding signal [11] was 3.15 log2 enrichment (interaction score), the binding signal [12] was 4.06 log2 enrichment (interaction score) and the binding signal [4] was 1.2 log2 enrichment (interaction score).
“GGCUAGAACUAGUGGAUCCCCCGGCGCCCGGCGGCUCGAGCCCGGGUAAGUGUCAAUAGUCUGCAUGCCGCCGGGCGCCAUGCCUGCAGGUCGACUCUAGAAAACAUG” was tested, and the binding signal [13] was 3.41 log2 enrichment (interaction score), the binding signal [14] was 2.58 log2 enrichment (interaction score) and the binding signal [5] was 2.63 log2 enrichment (interaction score).
For “GGCUAGAACUAGUGGAUCCCCCGGCGCCCGGCGGCUCGAGCCCGGGUAAGUGUGAAUAGUCUGCAUGCCGCCGGGCGCCAUGCCUGCAGGUCGACUCUAGAAAACAUG”, the binding signal [13] was 2.62 log2 enrichment (interaction score) and the binding signal [15] was 3.31 log2 enrichment (interaction score).
In the case of “GGCUAGAACUAGUGGAUCCCCCGGCGCCCGGCGGCUCGAGCCCGGGUAAGUGUAAUUAGUCUGCAUGCCGCCGGGCGCCAUGCCUGCAGGUCGACUCUAGAAAACAUG”, the binding signal [9] is reported as 2.62 log2 enrichment (interaction score).
“GGCUAGAACUAGUGGAUCCCCCGGCGCCCGGCGGCUCGAGCCCGGGUAAGUCUAAAUAGUCUGCAUGCCGCCGGGCGCCAUGCCUGCAGGUCGACUCUAGAAAACAUG” was tested, and the binding signal [16] was 2.65 log2 enrichment (interaction score) and the binding signal [17] was 5.09 log2 enrichment (interaction score).
“GGCUAGAACUAGUGGAUCCCCCGGCGCCCGGCGGCUCGAGCCCGGGUAAGUUUAAAUAGUCUGCAUGCCGCCGGGCGCCAUGCCUGCAGGUCGACUCUAGAAAACAUG” was tested, and the binding signal [16] was 5.68 log2 enrichment (interaction score).
In the case of “GGCUAGAACUAGUGGAUCCCCCGGCGCCCGGCGGCUCGAGCCCGGGUAAGUGUAAAGAGUCUGCAUGCCGCCGGGCGCCAUGCCUGCAGGUCGACUCUAGAAAACAUG”, the binding signal [18] is reported as 2.19 log2 enrichment (interaction score).
With “GGCUAGAACUAGUGGAUCCCCCGGCGCCCGGCGGCUCGAGCCCGGGUAAGUAUAAAUAGUCUGCAUGCCGCCGGGCGCCAUGCCUGCAGGUCGACUCUAGAAAACAUG” the binding signal [17] was 2.7 log2 enrichment (interaction score).
